{"source": "PubChem BioAssay AID2561", "about": "(National Center for Advancing Translational Sciences (NCATS), 2010)", "note": "Results filed as inconclusive are left out. Calls of active or inactive are those of the source. Calls follow the shape of the dose curve; as a rule, active = well fitted inhibition curve with a large enough effect; inconclusive = small, poorly fitted or top-dose-only effect, or effect the other way; inactive = flat fitted curve, though single readings scatter. Potency is read from the fitted curve at half-maximal effect."}
{"target": "Pyruvate kinase (Leishmania mexicana) (UniProt Q27686)", "sequence (Q27686 whole entry, looked up)": "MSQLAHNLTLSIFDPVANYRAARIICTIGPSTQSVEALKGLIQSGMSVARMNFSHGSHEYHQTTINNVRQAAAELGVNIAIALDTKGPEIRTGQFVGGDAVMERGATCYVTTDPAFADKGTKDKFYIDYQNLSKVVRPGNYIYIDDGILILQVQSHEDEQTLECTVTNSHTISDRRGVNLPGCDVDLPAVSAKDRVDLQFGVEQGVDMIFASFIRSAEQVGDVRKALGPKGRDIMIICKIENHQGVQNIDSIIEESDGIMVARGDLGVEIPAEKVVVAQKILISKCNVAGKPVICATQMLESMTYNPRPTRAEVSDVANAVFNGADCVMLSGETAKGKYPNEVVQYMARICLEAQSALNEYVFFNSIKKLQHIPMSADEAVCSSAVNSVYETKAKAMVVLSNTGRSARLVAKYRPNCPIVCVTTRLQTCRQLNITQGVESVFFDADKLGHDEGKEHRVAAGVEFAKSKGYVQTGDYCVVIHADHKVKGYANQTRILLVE", "experiment": "Confirmation Assay for Inhibitors of Leishmania Mexicana Pyruvate Kinase (LmPK): for Probe SAR;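 as to activity change, negative = inhibition: plate controls were uninhibited enzyme for no effect and no enzyme wells for full effect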", "settings": "purified LmPK, ATP generation, Kinase-Glo luminescence; series mostly up to 57.5 µM; activity change, negative = inhibition: at the top concentration", "how_it_was_run": "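Purified L. mexicana pyruvate kinase (0.1 nM) with 0.5 mM PEP and 0.1 mM ADP in pH 7.2 imidazole buffer, 1 h at RT. ATP formed measured by Kinase-Glo luminescence; normalized to uninhibited and no-enzyme wells.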"}
{"smiles": "COC(=O)c1ccccc1S(=O)(=O)Nc1cc(=O)c2ccccc2[nH]1", "activity change, negative = inhibition": "0.72% (inactive)"}
{"smiles": "O=C1c2ccccc2C(=O)N1c1cnc2ccccc2c1", "activity change, negative = inhibition": "9.24% (inactive)"}
{"smiles": "Cc1ccc2nc(-c3cccs3)c(Nc3ccccc3)n2c1", "activity change, negative = inhibition": "-3.68% (inactive)"}
{"smiles": "Cc1ccc(NS(=O)(=O)c2ccc3c(c2)CCC(=O)N3)cc1", "activity change, negative = inhibition": "12.6% (inactive)"}
{"smiles": "CC(=O)Nc1ccc(OC2=NS(=O)(=O)c3ccccc32)cc1", "Potency": "4.11 µM (active)"}
{"smiles": "CC(C)(C)c1ccc(SC2=NS(=O)(=O)c3ccccc32)cc1", "Potency": "3.26 µM (active)"}
{"smiles": "O=C1CCc2cc(S(=O)(=O)Nc3ccc4ccccc4c3)ccc2N1", "activity change, negative = inhibition": "19.4% (inactive)"}
{"smiles": "O=C1c2ccccc2C(=O)N1Cc1ccncc1", "activity change, negative = inhibition": "-15.4% (inactive)"}
{"smiles": "O=C1c2ccccc2C(=O)N1c1ccc2ncccc2c1", "activity change, negative = inhibition": "6.91% (inactive)"}
{"smiles": "O=S1(=O)N=C(Oc2ccccc2-c2ccccc2)c2ccccc21", "Potency": "3.66 µM (active)"}
{"smiles": "Cc1ccc(Nc2c(-c3ccc(C)s3)nc3cccc(C)n23)cc1", "activity change, negative = inhibition": "-1.87% (inactive)"}
{"smiles": "Cn1c2cc(S(C)=O)sc2c2cnn(Cc3cccc(N)c3)c(=O)c21", "note": "(stereo not given)", "activity change, negative = inhibition": "4.83% (inactive)"}
{"smiles": "O=S1(=O)N=C(Oc2cccc(Br)c2)c2ccccc21", "Potency": "3.66 µM (active)"}
{"smiles": "Cc1ccc(Nc2c(-c3ccc(C)o3)nc3ccccn23)cc1", "activity change, negative = inhibition": "16.8% (inactive)"}
{"smiles": "CC(=O)Nc1cccc(S(=O)(=O)Nc2ccc(C)c(C)c2)c1", "activity change, negative = inhibition": "1.41% (inactive)"}
{"smiles": "CCOc1ccc2c(c1)C(=O)C(c1cc(=O)c3ccccc3[nH]1)C2=O", "note": "(stereo not given)", "activity change, negative = inhibition": "-12.2% (inactive)"}
{"smiles": "Cc1ccc(NS(=O)(=O)c2ccc(-c3ccccc3)cc2)cc1C", "activity change, negative = inhibition": "-0.78% (inactive)"}
{"smiles": "O=C1NS(=O)(=O)c2cc3c(cc21)C(=O)NS3(=O)=O", "activity change, negative = inhibition": "2.34% (inactive)"}
{"smiles": "N#Cc1cccnc1SC1=NS(=O)(=O)c2ccccc21", "Potency": "16.3 µM (active)"}
{"smiles": "Cc1cc(C)n2c(Nc3ccccc3)c(-c3ccc(C)o3)nc2n1", "activity change, negative = inhibition": "1.14% (inactive)"}
{"smiles": "Cc1ccc(Nc2c(-c3ccc(C)s3)nc3ccccn23)cc1", "activity change, negative = inhibition": "-1.99% (inactive)"}
{"smiles": "O=S1(=O)N=C(Oc2ccccc2F)c2ccccc21", "Potency": "3.26 µM (active)"}
{"smiles": "O=C1c2ccccc2C(=O)N1c1cccc(O)c1", "activity change, negative = inhibition": "-8.63% (inactive)"}
{"smiles": "COC(=O)c1ccc2c(c1)S(=O)(=O)NC2=O", "activity change, negative = inhibition": "-0.49% (inactive)"}
{"smiles": "O=S1(=O)N=C(Oc2ccc(Br)cc2)c2ccccc21", "Potency": "2.91 µM (active)"}
{"smiles": "O=S1(=O)N=C(Oc2ccc3ccccc3c2)c2ccccc21", "Potency": "4.11 µM (active)"}
{"smiles": "Cc1ccc(C)c(OC2=NS(=O)(=O)c3ccccc32)c1", "Potency": "2.59 µM (active)"}
{"smiles": "Cc1ccc(-c2nc3ccc(Cl)cn3c2Nc2ccccc2)o1", "activity change, negative = inhibition": "-0.673% (inactive)"}
{"smiles": "O=S1(=O)N=C(Oc2cccc3ccccc23)c2ccccc21", "Potency": "4.11 µM (active)"}
{"smiles": "O=S1(=O)N=C(Oc2cccc(-c3ccccc3)c2)c2ccccc21", "Potency": "3.26 µM (active)"}
